Read-out in assay [1]: Transforming growth factor beta 1 (TGFb1), TGFB1 (gene 7040)
The assay is described as follows: BSK_KF3CT_TGFb1: BioMAP Diversity Plus: KF3CT Assay for Transforming growth factor beta 1 (TGFb1) Biomarker Activity (AID 2283072). The conditions noted are these: primary human keratinocytes with fibroblasts; actives raise or lower the signal. An outline of the steps: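 ELISA quantifies TGF-b1 at 24 h post-dose in a primary human skin co-culture of keratinocytes and fibroblasts, with gain or loss judged against DMSO. Parallel SRB total-protein staining flags overt cytotoxicity.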

Read-out in assay [2]: C-C motif chemokine 2 (Homo sapiens) (UniProt P13500)
The assay is described as follows: BSK_KF3CT_MCP1: BioMAP Diversity Plus: KF3CT Assay for Monocyte Chemoattractant Protein 1 (MCP1/CCL2) Biomarker Activity (AID 2283073). The conditions noted are these: primary human keratinocytes with fibroblasts; actives raise or lower the signal. The gist of the method: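 ELISA read-out of MCP-1, 24 h post-dose, in primary human skin keratinocytes co-cultured with fibroblasts. Parallel SRB staining monitors cytotoxicity; changes fitted both directions relative to DMSO.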

Read-out in assay [3]: Matrix Metallopeptidase 9 (MMP9), MMP9 (gene 4318)
Kind of assay: BSK_KF3CT_MMP9: BioMAP Diversity Plus: KF3CT Assay for Matrix Metallopeptidase 9 (MMP9) Biomarker Activity (AID 2283074). The conditions noted are these: primary human keratinocytes with fibroblasts; actives raise or lower the signal. The gist of the method: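 ELISA read-out of MMP-9 at 24 h post-dosing in a co-culture of human skin keratinocytes and foreskin fibroblasts. Gain or loss of signal was fitted in both directions against DMSO.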

Read-out in assay [4]: urokinase plasminogen activator (uPA), PLAU (gene 5328)
Kind of assay: BSK_KF3CT_uPA: BioMAP Diversity Plus: KF3CT Assay for urokinase plasminogen activator (uPA) Biomarker Activity (AID 2283075). The conditions noted are these: primary human keratinocytes with fibroblasts; actives raise or lower the signal. The gist of the method: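 Skin co-culture (keratinocytes + foreskin fibroblasts), human primary; 24 h post-dose; uPA by ELISA; gain/loss fit vs DMSO baseline.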

Read-out in assay [5]: E-selectin (Homo sapiens) (UniProt P16581)
Kind of assay: BSK_LPS_Eselectin: BioMAP Diversity Plus: LPS Assay for Eselectin Biomarker Activity (AID 2283077). The conditions noted are these: primary human HUVEC with PBMC; actives raise or lower the signal. The gist of the method: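 E-selectin ELISA on LPS-stimulated endothelial cell/PBMC co-cultures, read 24 h post-treatment; gains and losses fitted against DMSO. Parallel SRB staining (0.1% SRB after 10% TCA fixation, 560 nm) flags overt cytotoxicity.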

Read-out in assay [6]: Interleukin-8 (IL8), CXCL8 (gene 3576)
The assay is described as follows: BSK_LPS_IL8: BioMAP Diversity Plus: LPS Assay for Interleukin-8 (IL8) Biomarker Activity (AID 2283078). The conditions noted are these: primary human HUVEC with PBMC; actives raise or lower the signal. The gist of the method: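 ELISA read-out of IL-8 after 24 h chemical treatment of LPS-activated endothelial/PBMC human primary co-cultures. Changes either up or down relative to DMSO; overt cytotoxicity checked by sulforhodamine B staining in parallel wells.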

Assay [7] can be described thus: BSK_LPS_SRB: Viability Assessment in the BioMAP Diversity Plus: LPS Assay (AID 2283079).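 Note: total protein by sulforhodamine B absorbance as a cytotoxicity measure; measured one day after compound addition.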 The conditions noted are these: primary human HUVEC with PBMC. An outline of the steps:
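SRB viability endpoint: cells fixed with 10% TCA, stained with 0.1% SRB, read at 560 nm, 24 h post-dose. HUVEC/PBMC co-culture; signal change in either direction scored relative to DMSO.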

Read-out in assay [8]: Interleukin-1 alpha (IL1a), IL1A (gene 3552)
Kind of assay: BSK_LPS_IL1a: BioMAP Diversity Plus: LPS Assay for Interleukin-1 alpha (IL1a) Biomarker Activity (AID 2283080). The conditions noted are these: primary human HUVEC with PBMC; actives raise or lower the signal. An outline of the steps:
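Readout is IL-1a level by ELISA, 24 h post-dose, fitted as gain or loss relative to DMSO. System: LPS-activated human primary co-culture of vascular endothelium and peripheral blood mononuclear cells, with parallel SRB total-protein cytotoxicity.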

Read-out in assay [9]: Monocyte Chemoattractant Protein-1 (MCP1), CCL2 (gene 6347)
Kind of assay: BSK_LPS_MCP1: BioMAP Diversity Plus: LPS Assay for Monocyte Chemoattractant Protein-1 (MCP1) Biomarker Activity (AID 2283081).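 For AC50: secreted MCP-1 protein quantified by ELISA in culture supernatant.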 The conditions noted are these: primary human HUVEC with PBMC; actives raise or lower the signal. The gist of the method:
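Secreted MCP-1 read by ELISA at 24 h post-dosing in an LPS-activated co-culture of endothelial cells with peripheral blood mononuclear cells. Fits run in both directions, DMSO as baseline; parallel SRB staining tracks overt cytotoxicity.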

Assay [10] can be described thus: BSK_LPS_PGE2: BioMAP Diversity Plus: LPS Assay for Prostaglandin E2 (PGE2) Biomarker Activity (AID 2283082).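 For AC50: secreted prostaglandin E2 measured by ELISA in LPS-stimulated co-culture.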 The conditions noted are these: primary human HUVEC with PBMC; actives raise or lower the signal. An outline of the steps:
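PGE2 release measured by ELISA in an LPS-activated co-culture of human umbilical vein endothelial cells and peripheral blood mononuclear cells, read at 24 h post-dosing. DMSO served as baseline for bidirectional curve fitting.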

Read-out in assay [11]: Macrophage colony-stimulating factor (MCSF), CSF1 (gene 1435)
Kind of assay: BSK_LPS_MCSF: BioMAP Diversity Plus: LPS Assay for Macrophage colony-stimulating factor (MCSF) Biomarker Activity (AID 2283083). The conditions noted are these: primary human HUVEC with PBMC; actives raise or lower the signal. The gist of the method: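 Bidirectional fitting against DMSO was applied to M-CSF levels read by ELISA at 24 h post-dose. The system pairs human umbilical vein endothelium with peripheral blood mononuclear cells; parallel SRB staining tracked cytotoxicity.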

Read-out in assay [12]: Tissue Factor, F3 (gene 2152)
Kind of assay: BSK_LPS_TissueFactor: BioMAP Diversity Plus: LPS Assay for Tissue Factor Biomarker Activity (AID 2283084). The conditions noted are these: primary human HUVEC with PBMC; actives raise or lower the signal. The gist of the method: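 Compound was added to an endothelial cell/PBMC co-culture, and after 24 h tissue factor (CD142) was read by ELISA. Gain or loss of signal was fitted against a DMSO baseline, and parallel SRB staining (560 nm) tracked overt cytotoxicity.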

Read-out in assay [13]: Tumor necrosis factor (Homo sapiens) (UniProt P01375)
The assay is described as follows: BSK_LPS_TNFa: BioMAP Diversity Plus: LPS Assay for Tumour Necrosis Factor alpha (TNFa) Biomarker Activity (AID 2283085).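 For AC50: TNFa protein level quantified by ELISA in the co-culture.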 The conditions noted are these: primary human HUVEC with PBMC; actives raise or lower the signal. The gist of the method: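 TNFa was quantified by ELISA in LPS-activated co-cultures of human endothelial cells and PBMC, 24 h post-dosing. Both increases and decreases versus DMSO were fitted.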

Read-out in assay [14]: Vascular cell adhesion molecule 1 (VCAM1), VCAM1 (gene 7412)
The assay is described as follows: BSK_LPS_VCAM1: BioMAP Diversity Plus: LPS Assay for Vascular cell adhesion molecule 1 (VCAM1) Biomarker Activity (AID 2283086). The conditions noted are these: primary human HUVEC with PBMC; actives raise or lower the signal. The gist of the method:
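VCAM-1 quantified by ELISA in an LPS-activated co-culture of human endothelial cells and peripheral blood mononuclear cells, read 24 h post-treatment. Fitted in both directions versus DMSO; parallel SRB staining flags overt cytotoxicity.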

Read-out in the next assay: CD38, CD38 (gene 952)
Kind of assay: BSK_SAg_CD38: BioMAP Diversity Plus: SAg Assay for CD38 Biomarker Activity (AID 2283087). The conditions noted are these: primary human HUVEC with PBMC; actives raise or lower the signal. The gist of the method: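 CD38 quantified by ELISA (fluorescence) in a superantigen-activated endothelial cell–PBMC co-culture at 24 h post-dose. Activity fitted in both directions relative to DMSO; parallel SRB and Alamar Blue cytotoxicity read-outs.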

Read-out in assay [15]: CD40, CD40 (gene 958)
The assay is described as follows: BSK_SAg_CD40: BioMAP Diversity Plus: SAg Assay for CD40 Biomarker Activity (AID 2283088). The conditions noted are these: primary human HUVEC with PBMC; actives raise or lower the signal. The gist of the method: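 CD40 is measured by fluorescence ELISA in an endothelial/PBMC primary human co-culture at 24 h post-dose. Fitting is bidirectional, DMSO baseline. Parallel SRB staining (560 nm) flags cytotoxicity.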

Read-out in a further assay: CD69, CD69 (gene 969)
Kind of assay: BSK_SAg_CD69: BioMAP Diversity Plus: SAg Assay for CD69 Biomarker Activity (AID 2283089).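 For AC50: cell surface CD69 protein quantified by ELISA with fluorescence detection.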 The conditions noted are these: primary human HUVEC with PBMC; actives raise or lower the signal. The gist of the method: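 HUVEC co-cultured with PBMC were dosed with chemical, and CD69 was measured by ELISA with fluorescence read-out 24 h later. Bidirectional curve fitting used DMSO as negative control and activity baseline.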

Read-out in assay [16]: Monocyte Chemoattractant Protein-1 (MCP1), CCL2 (gene 6347)
Kind of assay: BSK_SAg_MCP1: BioMAP Diversity Plus: SAg Assay for Monocyte Chemoattractant Protein-1 (MCP1) Biomarker Activity (AID 2283090). The conditions noted are these: primary human HUVEC with PBMC; actives raise or lower the signal. The gist of the method:
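Values derive from bidirectional fitting of ELISA-measured MCP1 against DMSO controls. Readings were taken 24 h after dosing human vascular endothelial cells co-cultured with peripheral blood mononuclear cells under superantigen stimulation.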

Read-out in assay [17]: CD40, CD40 (gene 958)
The assay is described as follows: BSK_LPS_CD40: BioMAP Diversity Plus: LPS Assay for CD40 Biomarker Activity (AID 2283076). The conditions noted are these: primary human HUVEC with PBMC; actives raise or lower the signal. The gist of the method: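 In the LPS system of human endothelial cells with peripheral blood mononuclear cells, CD40 levels were read by ELISA 24 h post-treatment. Signal changes in either direction were fitted against the DMSO baseline, with parallel SRB protein staining.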

Molecules are shown by their SMILES. Active and inactive are the calls of the source. Rule for the calls: active = hit-call score of the fitted dose curve at least 0.9, where 1 is the maximum; inactive = score below 0.9.

As a reminder, the AC50 is the concentration at which the activity in the assay is half-maximal.

Tumor necrosis factor (Homo sapiens), sequence (P01375 whole entry, looked up): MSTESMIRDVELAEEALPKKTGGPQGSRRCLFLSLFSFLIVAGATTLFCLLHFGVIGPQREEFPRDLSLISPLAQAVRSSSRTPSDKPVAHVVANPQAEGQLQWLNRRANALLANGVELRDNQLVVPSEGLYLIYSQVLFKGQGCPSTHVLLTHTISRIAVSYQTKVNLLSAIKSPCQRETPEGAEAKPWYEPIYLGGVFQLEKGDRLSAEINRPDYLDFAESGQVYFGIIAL
E-selectin (Homo sapiens), sequence (P16581 whole entry, looked up): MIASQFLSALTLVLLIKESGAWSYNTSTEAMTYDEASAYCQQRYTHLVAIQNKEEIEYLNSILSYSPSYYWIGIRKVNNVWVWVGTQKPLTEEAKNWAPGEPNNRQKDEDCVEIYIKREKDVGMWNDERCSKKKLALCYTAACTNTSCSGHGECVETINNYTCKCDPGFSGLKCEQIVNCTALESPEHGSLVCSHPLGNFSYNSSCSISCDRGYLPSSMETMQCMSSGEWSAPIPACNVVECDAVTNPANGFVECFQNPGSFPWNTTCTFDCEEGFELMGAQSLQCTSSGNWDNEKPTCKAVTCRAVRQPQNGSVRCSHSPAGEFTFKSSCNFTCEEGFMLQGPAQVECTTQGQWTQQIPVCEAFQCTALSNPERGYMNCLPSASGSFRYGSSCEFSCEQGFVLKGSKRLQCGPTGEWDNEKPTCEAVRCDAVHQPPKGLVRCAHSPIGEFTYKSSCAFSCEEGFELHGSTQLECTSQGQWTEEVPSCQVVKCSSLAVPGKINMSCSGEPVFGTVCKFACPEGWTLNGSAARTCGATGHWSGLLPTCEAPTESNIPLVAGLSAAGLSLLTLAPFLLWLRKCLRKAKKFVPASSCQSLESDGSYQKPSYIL

Take `CC(C1CC1)C(O)(Cn1cncn1)c1ccc(Cl)cc1` (stereo not given): the outcome in [1], in assay [2], in assay [3], in [4], in assay [5] and in [6] was inactive. The outcome in assay [7], in assay [8], in assay [9], in [10], in [11] and in assay [12] was inactive. Also, the outcome in assay [14] is “inactive”; with CD38, CD38 (gene 952), “inactive”; with CD40, CD40 (gene 958) [15], “inactive”; with CD69, CD69 (gene 969), “inactive”; in [16], “inactive”. Further, in assay [13], the AC50 is 4.36 µM (active).

Regarding `CCC(=NOC/C=C/Cl)C1=C(O)CC(C2CCOCC2)CC1=O` (stereo not given), the outcome in assay [1] is “inactive”; in [2], “inactive”; in [3], “inactive”; in assay [4], “inactive”; with CD40, CD40 (gene 958) [17], “inactive”; in assay [5] it was “inactive”. For the same compound, the outcome in [6], in assay [7], in [8], in assay [9], in assay [10] and in assay [11] was inactive. Moreover, the outcome in assay [12] was “inactive”; in assay [13] it was “inactive”; in [14] it was “inactive”; with CD38, CD38 (gene 952) it was “inactive”; in assay [16], “inactive”.

Take `CCOP(=S)(OCC)Oc1ccc([N+](=O)[O-])cc1`: the outcome in [1], in assay [2], in assay [3], in [4], in assay [5] and in assay [6] was inactive. The result in assay [7], in [8], in assay [12], in assay [13] and in assay [16] was inactive. The AC50 is 20 µM (active) in assay [10]; 20 µM (active) in [11]; 20 µM (active) in assay [14]; 20 µM (active) with CD38, CD38 (gene 952).

As for `CCCCSP(=O)(SCCCC)SCCCC`, the outcome in [1], in [2], in [3], in assay [4], in assay [8] and in [11] was inactive. In addition, the result in assay [12] was inactive. Besides, the AC50 was 31.8 µM (active) in the assay with CD40, CD40 (gene 958) [17]; 32.6 µM (active) in assay [5]; 27.1 µM (active) in [6]; 16 µM (active) in assay [7]; 20 µM (active) in assay [9]; 29.7 µM (active) in assay [10]. In addition, the AC50 was 32.5 µM (active) in assay [13]; 31.1 µM (active) in [14]; 20 µM (active) in the assay with CD38, CD38 (gene 952); 20 µM (active) in assay [16].

Regarding `C#CCC1=C(C)C(OC(=O)C2C(C=C(C)C)C2(C)C)CC1=O` (stereo not given), the result in assay [1], in assay [2], in assay [3], in assay [4] and in [12] was inactive. Further, the AC50 in assay [5] was 28.4 µM (active); in assay [6] it was 26.7 µM (active); in assay [7], 29.1 µM (active); in [8] it was 31.9 µM (active); in assay [9] it was 33.4 µM (active); in assay [10], 3.87 µM (active). Further, the AC50 is 23.4 µM (active) in assay [11]; 32.9 µM (active) in [13]; 14.8 µM (active) in assay [14]; 33.7 µM (active) in the assay with CD38, CD38 (gene 952); 26.5 µM (active) in the assay with CD40, CD40 (gene 958) [15]; 29.8 µM (active) in the assay with CD69, CD69 (gene 969). In addition, in [16], the AC50 was 30 µM (active).

Values taken from PubChem BioAssay (EPA / NIEHS).
